Measured values taken from PubChem BioAssay (EPA / NIEHS).
The source made the active and inactive calls. How the source made its calls: active means hit-call score of the fitted dose curve at least 0.9, where 1 is the maximum; inactive means score below 0.9.

What follows are molecules tested against Hypoxia-inducible factor 1-alpha (Homo sapiens) (UniProt Q16665) (assay: ATG_HIF1a_CIS: Attagene CIS-FACTORIAL HepG2 Assay for human Hypoxia Inducible Factor 1 (HIF1A) (AID 2282951)). Details: HepG2 Attagene cis-factorial HIF1a reporter transcription; actives raise or lower the signal.
Sequence of Hypoxia-inducible factor 1-alpha (Homo sapiens) (Q16665 whole entry, looked up): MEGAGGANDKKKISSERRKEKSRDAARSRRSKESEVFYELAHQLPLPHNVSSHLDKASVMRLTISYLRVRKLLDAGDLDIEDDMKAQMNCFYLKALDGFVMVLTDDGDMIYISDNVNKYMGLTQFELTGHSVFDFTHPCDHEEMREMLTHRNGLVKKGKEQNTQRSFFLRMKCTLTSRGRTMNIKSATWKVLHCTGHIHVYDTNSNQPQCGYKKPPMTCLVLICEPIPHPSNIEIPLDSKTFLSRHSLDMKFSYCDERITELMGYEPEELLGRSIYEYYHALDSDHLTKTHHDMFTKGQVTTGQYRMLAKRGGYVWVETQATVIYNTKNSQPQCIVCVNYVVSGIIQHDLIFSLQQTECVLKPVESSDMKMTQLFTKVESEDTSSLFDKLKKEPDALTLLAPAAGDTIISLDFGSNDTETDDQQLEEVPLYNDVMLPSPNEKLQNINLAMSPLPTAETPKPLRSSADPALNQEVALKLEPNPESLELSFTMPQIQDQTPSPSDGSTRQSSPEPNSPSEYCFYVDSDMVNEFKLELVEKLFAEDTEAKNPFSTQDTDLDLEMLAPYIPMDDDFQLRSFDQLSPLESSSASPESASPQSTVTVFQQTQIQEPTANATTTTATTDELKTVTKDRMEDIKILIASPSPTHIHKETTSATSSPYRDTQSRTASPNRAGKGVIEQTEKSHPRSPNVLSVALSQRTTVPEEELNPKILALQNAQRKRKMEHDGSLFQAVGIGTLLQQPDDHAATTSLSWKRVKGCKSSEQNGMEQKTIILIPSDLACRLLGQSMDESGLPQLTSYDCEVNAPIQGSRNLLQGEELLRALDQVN
Method: ATG_CIS is a cell-based, multiplexed-readout assay that uses HepG2, a human liver cell line, with measurements taken at 24 hours after chemical dosing in a 24-well plate.ATG_HIF1a_CIS is one of 52 assay component(s) measured or calculated from the ATG_CIS assay. It is designed to make measurements of mRNA induction, a form of inducible reporter, as detected with fluorescence intensity signals by Reverse transcription polymerase chain reaction (RT-PCR) and Capillary electrophoresis technology.Data from the assay component ATG_HIF1a_CIS was analyzed into 1 assay endpoint. This assay endpoint, ATG_HIF1a_CIS, was analyzed with bidirectional fitting relative to DMSO as the negative control and baseline of activity. Using a type of inducible reporter, measures of mRNA for gain or loss-of-signal activity can be used to understand the reporter gene at the transcription factor-level as they relate to the gene HIF1A. Furthermore, this assay endpoint can be referred to as a primary readout, because this assay has produced multiple assay endpoints where this one serves a reporter gene function. To generalize the intended target to other relatable targets, this assay endpoint is annotated to the dna binding intended target family, where the subfamily is basic helix-loop-helix protein.
Human liver HepG2 cells are transiently transfected with multiple reporter transcription units (MRTUs) in 6-well plates using FuGene 6 reagent (Roche; 3 ml FuGene/1 mg DNA). The MRTU constructs are regulated by a cis-regulating element (promoter). […] A major difference between the CIS and TRANS system is that in CIS activities of endogenous TFs are measured, whereas the TRANS assay evaluates changes in activities of exogenous, chimeric NR-Gal4 proteins. […] At the end of 24 hour incubation, total RNA was isolated using TriZol reagent (Invitrogen). The isolated RNA is then reverse-transcribed using oligo(dT) primer and Mo-MLV reverse transcriptase (Invitrogen) with DNAse I (Ambion) treatment for 30 min. The one-tenth of the produced cDNA was amplified by PCR using Taq DNA polymerase (Invitrogen) and two reporter sequence-specific primers. The PCR products were fluorescently labeled by primer extension with 6-arboxyfluorescein (6-FAM) 5'-labeled reporter sequence-specific primer (2 min at 95 C, 20 s at 68 C and 10 min at 72 C) and these products were digested with 5U of HpaI (New England Biolabs) for 2h at 37 C. The fragments were purified using Qiaquick PCR columns (Qiagen), analyzed on an ABI 3130xL genetic analyzer (Applied Biosystems) with peak positions identified by using a set of X-rhodamine (ROX)-labeled MapMarker1000 molecular weight standards (BioVentures). The raw capillary electrophoresis data was processed using Attagraph software (Attagene).
`CCN(CC)c1ccc(C(=O)c2ccccc2C(=O)O)c(O)c1` was tested, and the outcome was “inactive”.
For `O=C1CCCC(=O)O1`, the outcome was “inactive”.
`COC(=O)/C=C/C(C)=C\C=C\C(C)=C\C=C\C=C(C)\C=C\C=C(C)\C=C\C(=O)O` was tested, and the outcome was “inactive”.
`C1CN(SSN2CCOCC2)CCO1` was tested, and the outcome was “inactive”.
`Cc1ccc(C2OC[C@@H]3OC(c4ccc(C)cc4)O[C@H]([C@H](O)CO)[C@@H]3O2)cc1` (stereo not given in full) was tested, and the outcome was “inactive”.
In the case of `C=CC(C)(CCC=C(C)C)OC(=O)C(C)C` (stereo not given), the outcome is reported as “inactive”.
With `CC1(C)[C@H]2CC[C@]1(C)C(=O)C2` the outcome was “inactive”.
In the case of `CCOCC(=O)O`, the outcome is reported as “inactive”.
In the case of `CCCCCCCCCCOS(=O)(=O)O`, the outcome is reported as “inactive”.
With `CCCCCCCCCCCCCCCCCC#N` the outcome was “inactive”.
`O=c1c2ccccc2nnn1CCl` was tested, and the outcome was “inactive”.
In the case of `COc1cc(C)ccc1C(C)C`, the outcome is reported as “inactive”.
In the case of `C#CC1(O)CC[C@H]2[C@@H]3CCC4=CCCC[C@@H]4[C@H]3CC[C@@]21C` (stereo not given in full), the outcome is reported as “inactive”.
In the case of `CC(=O)OCC(=O)[C@@]12N=C(C)O[C@@H]1C[C@H]1[C@@H]3CCC4=CC(=O)C=C[C@]4(C)[C@H]3[C@@H](O)C[C@@]12C`, the outcome is reported as “inactive”.
In the case of `CCCOCCOCCOCCO`, the outcome is reported as “inactive”.
For `S=C(NC1CCCCC1)NC1CCCCC1`, the outcome was “inactive”.
For `C[Si](C)O[Si](C)(C)O[Si](C)(C)O[Si](C)C`, the outcome was “inactive”.
In the case of `Nc1ccc2cc3ccccc3cc2c1`, the outcome is reported as “inactive”.
`c1ccc2c(c1)ccc1cc3c(ccc4ccccc43)cc12` was tested, and the AC50 was 364 nM (active).
For `Oc1ccc(Cl)cc1Cc1cc(Cl)ccc1O`, the AC50 was 11100 nM (active).
For `C=C(C)C(=O)OCC(C)C`, the outcome was “inactive”.
In the case of `O=C(c1ccc(O)cc1)c1ccc(O)cc1O`, the outcome is reported as “inactive”.
In the case of `c1c[nH]cn1`, the outcome is reported as “inactive”.
With `CC(=O)c1ccc[nH]1` the outcome was “inactive”.
For `NC(=O)N=NC(N)=O`, the outcome was “inactive”.
In the case of `O=S(=O)(Oc1ccc(Cl)cc1Cl)c1ccccc1`, the outcome is reported as “inactive”.
In the case of `CCCCCCCCO[C@@H]1O[C@H](CO)[C@@H](O)[C@H](O)[C@H]1O`, the outcome is reported as “inactive”.
For `CC(=O)OCC(C)OC(C)=O` (stereo not given), the outcome was “inactive”.
`O=S(=O)(O)CC(O)CCl` (stereo not given) was tested, and the outcome was “inactive”.
In the case of `CCCCCCCC[N+](C)(CCCCCCCC)CCCCCCCC`, the AC50 is reported as 0.753 nM (active).
`Cc1c(C)c([N+](=O)[O-])c(C(C)(C)C)c([N+](=O)[O-])c1C` was tested, and the outcome was “inactive”.
`C=CC(C)(C)C` was tested, and the outcome was “inactive”.
With `COc1ccc(C(Cl)=C(c2ccc(OC)cc2)c2ccc(OC)cc2)cc1` the outcome was “inactive”.
In the case of `O=C(Cl)c1cc(C(=O)Cl)cc(C(=O)Cl)c1`, the outcome is reported as “inactive”.
`SCCc1cnccn1` was tested, and the outcome was “inactive”.
In the case of `O=C(Nc1ccccc1)c1ccccc1O`, the outcome is reported as “inactive”.
For `NCCCN1CCN(CCCN)CC1`, the outcome was “inactive”.
For `CCC(C)C=O` (stereo not given), the outcome was “inactive”.
With `CC(C)c1ccc(C#N)cc1` the outcome was “inactive”.
In the case of `Clc1nc2ccccc2s1`, the outcome is reported as “inactive”.
